The source of these data is PubChem BioAssay AID602243 (Broad Institute, 2012).

The nature of this test: V. cholerae lux activation without autoinducers – BH1578 luxS cqsA deficient, cherry-pick, plate reader, dose response (AID 602243).

Some of the results follow. Active and inactive are the calls of the source. How the calls were made is not given here.

In the case of `NNC(=O)c1nnn(-c2nonc2N)c1CN1CCCC1`, the call was inactive.
Under `CC(C)CNC(=O)COC(=O)/C=C/c1ccco1` stands “inactive”; under `COc1ccc(N(CC(=O)NC2CCCCC2)C(=O)CNC(=O)c2ccco2)c(OC)c1`, “inactive”.
Next, `O=C(Cc1ccc2c(c1)CCCC2)Nc1ccccc1Cl`: “inactive”; `COc1ccc(OCc2cn3c(C)cc(C)nc3n2)cc1`: “inactive”.
Under `CCc1cccc(C)c1N(C(=O)Cn1c(CO)nc2ccccc21)C(C)COC` (stereo not drawn) stands “inactive”; under `CCOc1ccc(CCNC(=O)C2CCN(c3ccc(N4CCOCC4)nn3)CC2)cc1OCC`, “inactive”; under `CCCn1nnnc1NCc1ccc(OC)cc1`, “inactive”.
On to `CC(C)CC(=O)N1CCN(Cc2ccccc2Br)CC1`, for which the compound was classed as inactive.
Next, `Cc1onc(-c2ccccc2)c1C(=O)N1CCOCC1`: “inactive”; `O=C(CN1CCC(O)(c2cccc(C(F)(F)F)c2)CC1)NCCc1ccccc1`: “inactive”; `COc1ccc(S(=O)(=O)N2CCN(c3cnccn3)CC2)cc1`: “inactive”.
Under `CN(CC(=O)Nc1ccc(OC(F)(F)F)cc1)C(=O)C1CCC1` stands “inactive”.
Regarding `CCN(CC)c1nc(-c2ccccc2)cc(C(F)(F)F)c1C#N`, the call was inactive.
Next, `CCN(CC(=O)NCc1ccc(Cl)cc1)C(=O)CSc1ccccc1`: “inactive”.
Next, `COc1ccc(Cl)cc1NC(=O)COC(=O)c1ccc(Br)o1`: “inactive”; `CC(=O)N1CCN(C(=O)c2cc(-c3ccc(Cl)s3)nc3ccccc23)CC1`: “inactive”; `CCCS(=O)(=O)N1CCCC(C(=O)N2CCN(c3ccccc3)CC2)C1` (stereo not drawn): “inactive”.
Next, `CCCn1nnnc1NCc1ccc(CC)cc1`: “inactive”.
As for `O=C(Nc1ccc2oc(-c3ccc4ccccc4c3)nc2c1)c1cccs1`, the call was inactive.
With `COc1ccc(Cl)cc1NC(=O)CN(C)C(=O)CNC(=O)C12CC3CC(CC(C3)C1)C2`, the result was inactive.
Take `Cc1cccc(C(=O)OCC(=O)NCC(C)C)c1O`: the outcome was inactive.
Under `COCCn1nnnc1CN1CCC(NC(=O)Nc2cccc(OC)c2)CC1` stands “inactive”; under `CCC(C)(C)n1nnnc1CN1CCN(c2nc3ccc(C)cc3cc2C#N)CC1`, “inactive”; under `COc1ccccc1CCNC(=O)C(=O)NCCC1CCCCN1S(=O)(=O)c1cccs1` (stereo not drawn), “inactive”.
Next, `CCOC(=O)C1(CCOc2ccccc2)CCN(Cc2cc(OC)cc(OC)c2)CC1`: “inactive”.
Under `CC1CN(C(=O)COC(=O)c2cccc(NS(=O)(=O)c3ccccc3)c2)CC(C)O1` (stereo not drawn) stands “inactive”; under `O=C(NCCS(=O)(=O)N1CCN(c2ccccc2)CC1)c1ccco1`, “inactive”.
With `NC(=O)c1nsc(C(=O)N(CC(=O)NCc2ccc(F)cc2)Cc2ccco2)c1N`, the call was inactive.
Regarding `O=C(NCc1ccccn1)c1c(O)c2c([nH]c1=O)CCCC2`, the compound was classed as inactive.
Next, `COc1cc(S(=O)(=O)N(Cc2cccs2)C2CC2)ccc1-n1cnnn1`: “inactive”; `COc1ccc(CNc2nnnn2C)cc1`: “inactive”; `COc1ccc2[nH]c(=O)c(CNc3ccc(C)c(C)c3)cc2c1`: “inactive”.
